A short description of test [1]: qHTS assay to identify small molecule agonists of the sonic hedgehog signaling (Shh) pathway (AID 1259368; calls by dose curve; note: series mostly up to about 92 µM; nearly all actives have a fitted effect of over 15% in size). In a few lines: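 NIH/3T3-derived 3T3Gli1-Luc cells carrying a stably integrated Gli1 response element–firefly luciferase reporter were plated, left 4 hr at 37 C, then given compounds in DMSO for 24 hr. Luminescence was read 30 min after adding luciferase reagent.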
(In general: In qHTS, concentration-response curves come from the screen itself.)

Test [2] in a line: qHTS assay to identify small molecule antagonists of the sonic hedgehog signaling (Shh) pathway (AID 1259369; calls by dose curve; note: nearly all actives have a fitted effect of over 45% in size; note: potency is the fitted concentration of half-maximal effect). In a few lines: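 NIH/3T3-derived 3T3Gli1-Luc cells with stably integrated Gli1-Luc reporter were preincubated 4hr at 37 C, then given compounds in DMSO plus Shh conditioned medium and incubated 24hr. Firefly luciferase luminescence read after 30min reagent at room temperature.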

In test [3] the target is Estrogen receptor beta (Homo sapiens) (UniProt Q92731). The experiment in a line: qHTS assay to identify small molecule agonists of the estrogen receptor beta (ER-beta) signaling pathway (AID 1259377; active = well fitted activation curve with a large enough effect in the signal ratio in the repeat runs, not every such curve was filed as active; the % refers to the signal ratio; note: potency is the fitted concentration of half-maximal effect). The procedure, abridged: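 HEK293T ER-beta-UAS-bla; 2% charcoal-stripped FBS; cells pre-incubated 6 hr, compound 16 hr, 37C/5% CO2; LiveBLAzer B/G FRET substrate 2 h RT; fluorescence intensity read.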

The nature of test [4]: qHTS assay to identify small molecule agonists of the estrogen receptor beta (ER-beta) signaling pathway - cell viability counter screen (AID 1259380). Note: nearly all actives have a fitted effect of over 30% in size. Note: potency is the fitted concentration of half-maximal effect. In a few lines:
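ER-beta-UAS-bla HEK293T cells in medium with 2% charcoal-stripped FBS were preincubated 6 hr at 37C, dosed with compound in DMSO for 16 hr, then after the bla read, CellTiter-Glo was added for 30 min at room temperature; luminescence recorded.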

The nature of test [5]: qHTS assay to identify small molecule antagonists of the estrogen receptor beta (ER-beta) signaling pathway - cell viability counter screen (AID 1259382). Note: nearly all actives have a fitted effect of over 55% in size. Note: potency is the fitted concentration of half-maximal effect. In a few lines:
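ER-beta-UAS-bla HEK293T cells (2,000/well, 2% charcoal-stripped FBS) were pre-incubated 6 hr at 37C, then given compound plus 1nM final 17-beta-estradiol for 16 hr. Viability was read in the same wells by CellTiter-Glo luminescence after 30 min at room temperature.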

Test [6] has as its target Estrogen receptor (Homo sapiens) (UniProt P03372). Kind of test: qHTS assay to identify small molecule agonists of the estrogen receptor alpha (ER-alpha) signaling pathway in the presence of an antagonist (AID 1259383; calls by dose curve; note: nearly all actives have a fitted effect of over 15% in size; note: potency is the fitted concentration of half-maximal effect; for activation: top concentration of the series differs between compounds). In a few lines: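 VM7Luc4E2 cells (endogenous full-length ER-alpha, 4×ERE-luciferase) were precultured 5 days in phenol red-free medium with 10% charcoal-stripped FBS, given 10.0nM ICI-182,780 (final), then treated with compounds at 15 concentrations for 22hr at 37C; luminescence read with ONE-Glo.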

Test [7] in a line: qHTS assay to identify small molecule agonists or antagonists of the thyroid stimulating hormone receptor (TSHR) signaling pathway - wild type cell line counter screen (AID 1259384; calls by dose curve). The procedure, abridged: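 Counter screen in untransfected Hek293: compounds (15-point titration, triplicate) plus phosphodiesterase inhibitor Ro20-1724 added after 18 h plating; 30 min RT. Intracellular cAMP via competitive d2/cryptate immunoassay, 1 h incubation.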

Test [8] concerns the target Thyrotropin receptor (Homo sapiens) (UniProt P16473). The experiment in a line: qHTS assay to identify small molecule antagonists of the thyroid stimulating hormone receptor (TSHR) signaling pathway (AID 1259385; calls by dose curve; note: nearly all actives have a fitted effect of over 20% in size). The procedure, abridged:
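Antagonist mode: compound-treated TSHR-expressing HEK293 cells were stimulated with 1.5 ng/mL TSH (final) in presence of Ro20-1724 for 30 min at RT. HTRF cAMP detection after 1 h; each compound tested at 15 concentrations, triplicate.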

Test [9] is described as follows: qHTS assay to identify small molecule agonists of the estrogen receptor alpha (ER-alpha) signaling pathway in the presence of an antagonist - cell viability counter screen (AID 1259386).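 Note: cells exposed to compounds for 22 h at 37 °C before the viability read; nearly all actives have a fitted effect of over 30% in size.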 Note: potency is the fitted concentration of half-maximal effect. The procedure, abridged: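 VM7Luc4E2 cells (endogenous full-length ER-alpha, 4×ERE-luciferase) were held 5 days in phenol red-free medium with 10% charcoal-stripped FBS, plated, then given 10.0nM ICI-182,780 and compounds at 15 concentrations for 22hr at 37C; viability read by CellTiter-Fluor fluorescence.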

Test [10] concerns the target Progesterone receptor (Homo sapiens) (UniProt P06401). The experiment in a line: qHTS assay to identify small molecule agonists of the progesterone receptor (PR) signaling pathway (AID 1346784; calls by dose curve; note: nearly all actives have a fitted effect of over 30% in size). In a few lines:
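Beta-lactamase reporter read-out: after 16 hr compound treatment at 37C and a further 2 hr at room temperature with LiveBLAzer B/G FRET substrate, fluorescence was measured in PR-UAS-bla HEK 293T cells grown in 2% charcoal-stripped serum.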

For test [11] the target is unchanged. The experiment in a line: qHTS assay to identify small molecule antagonists of the progesterone receptor (PR) signaling pathway (AID 1346795; active = well fitted inhibition curve with a large enough effect in the signal ratio in the repeat runs, not every such curve was filed as active; the % refers to the signal ratio; note: potency is the fitted concentration of half-maximal effect). In a few lines:
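Read-out is fluorescence from the LiveBLAzer B/G FRET substrate, cleaved by a UAS-controlled beta-lactamase in PR-UAS-bla HEK293T cells after 16 hr exposure to compound plus 1 nM promegestone (final), followed by 2 hr at room temperature.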

Test [12] is described as follows: qHTS assay to identify small molecule antagonists of the TGF-beta/Smad signaling pathway - cell viability counter screen (AID 1346824). Note: nearly all actives have a fitted effect of over 50% in size. The procedure, abridged: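 Cytotoxicity counter-screen run in the same wells as the beta-lactamase Smad reporter read: CellTiter-Glo luminescence after 30 min at room temperature. HEK 293T SBE-bla cells had 5 hr compound exposure at 37 C with TGF-beta1 (0.25 ng/mL stock).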

Test [13] can be described thus: qHTS assay to identify small molecule agonists of the TGF-beta/Smad signaling pathway - cell viability counter screen (AID 1346829). Note: top concentration of the series differs between compounds; nearly all actives have a fitted effect of over 45% in size. The procedure, abridged:
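Here the cytotoxicity of library compounds is measured in SBE-bla HEK 293T cells treated for 5 hr, using CellTiter-Glo added to wells already read for the beta-lactamase reporter.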

A short description of test [14]: qHTS assay to identify small molecule agonists of the TGF-beta/Smad signaling pathway (AID 1346859; active = well fitted activation curve with a large enough effect in the signal ratio in the repeat runs, not every such curve was filed as active; the % refers to the signal ratio; note: series mostly up to about 77 µM). In a few lines:
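SBE-bla HEK 293T, 4,000 cells/well, plated o/n; cpd in DMSO, 5 hr, 37 C/5% CO2; B/G FRET substrate 2 hr RT; ex 405, em 460/530 nm.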

Test [15] has as its target Thyrotropin-releasing hormone receptor (Homo sapiens) (UniProt P34981). Kind of test: qHTS assay to identify small molecule antagonists of the thyrotropin-releasing hormone receptor (TRHR) signaling pathway (AID 1346877; active = well fitted inhibition curve with a large enough effect in the repeat runs, not every such curve was filed as active; note: series mostly up to about 51 µM). The procedure, abridged:
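TRHR-expressing HEK293 cells were seeded, cultured 18 h at 37 °C, then loaded with calcium dye for 2 h. Compounds were pre-incubated 5 min at room temperature before 1 nM TRH (final) was added, and kinetic fluorescence was recorded for 3 min.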

Test [16] is described as follows: qHTS assay to identify small molecule agonists of the androgen receptor (AR) signaling pathway in the presence of an antagonist - cell viability counter screen (AID 1259379). Note: series mostly up to about 92 µM; nearly all actives have a fitted effect of over 25% in size. The procedure, abridged:
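MDA-kb2 human breast carcinoma cells (stable MMTV-luciferase, AR/GR responsive) were seeded 3,000 cells/well, pre-incubated 5 hr at 37C without CO2, then given 3.0uM nilutamide and compounds at 15 concentrations for 16 hr. Viability was read by CellTiter-Fluor fluorescence.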

Test [17] has as its target Androgen receptor (Homo sapiens) (UniProt P10275). The experiment in a line: qHTS assay to identify small molecule agonists of the androgen receptor (AR) signaling pathway in the presence of an antagonist (AID 1259381; calls by dose curve; note: nearly all actives have a fitted effect of over 15% in size). The procedure, abridged: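 MDA-kb2 human breast carcinoma cells carrying an MMTV-luciferase reporter (AR- and GR-responsive) were treated with compounds at 15 concentrations plus 3.0uM final nilutamide for 16hr at 37C without CO2; luminescence was read after ONE-Glo addition.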

A short description of test [18]: qHTS assay to identify small molecule antagonists of the progesterone receptor (PR) signaling pathway - cell viability counter screen (AID 1346798). Note: nearly all actives have a fitted effect of over 50% in size. Note: potency is the fitted concentration of half-maximal effect. In a few lines:
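HEK293T PR-UAS-bla, 2% charcoal-stripped FBS; 4 hr pre-plate; cpd + R5020, 16 h 37C; LiveBLAzer read first; then CellTiter-Glo 30 min RT, luminescence.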

A short description of test [19]: qHTS assay to identify small molecule agonists of the progesterone receptor (PR) signaling pathway - cell viability counter screen (AID 1346799; calls by dose curve; note: nearly all actives have a fitted effect of over 45% in size). In a few lines:
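Luminescence from CellTiter-Glo, added after the beta-lactamase FRET read in the same wells, gave cytotoxicity in PR-UAS-bla HEK293T cells treated with compounds for 16 hr at 37C.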

Values joined by “and” are separate entries in the source; they are usually repeats but may differ in a detail not shown here. Equal values may be shown once. Results filed as inconclusive are left out. Active and inactive are the calls of the source. Unless noted, calls come from the whole dose curve; as a rule, active = well fitted curve in the direction sought with a large enough effect in the repeat runs; inconclusive = weak or mixed curves; inactive = no such curve, though single readings can be large; an effect the other way counts as inactive or inconclusive.

Sequence of Progesterone receptor (Homo sapiens) (P06401 whole entry, looked up): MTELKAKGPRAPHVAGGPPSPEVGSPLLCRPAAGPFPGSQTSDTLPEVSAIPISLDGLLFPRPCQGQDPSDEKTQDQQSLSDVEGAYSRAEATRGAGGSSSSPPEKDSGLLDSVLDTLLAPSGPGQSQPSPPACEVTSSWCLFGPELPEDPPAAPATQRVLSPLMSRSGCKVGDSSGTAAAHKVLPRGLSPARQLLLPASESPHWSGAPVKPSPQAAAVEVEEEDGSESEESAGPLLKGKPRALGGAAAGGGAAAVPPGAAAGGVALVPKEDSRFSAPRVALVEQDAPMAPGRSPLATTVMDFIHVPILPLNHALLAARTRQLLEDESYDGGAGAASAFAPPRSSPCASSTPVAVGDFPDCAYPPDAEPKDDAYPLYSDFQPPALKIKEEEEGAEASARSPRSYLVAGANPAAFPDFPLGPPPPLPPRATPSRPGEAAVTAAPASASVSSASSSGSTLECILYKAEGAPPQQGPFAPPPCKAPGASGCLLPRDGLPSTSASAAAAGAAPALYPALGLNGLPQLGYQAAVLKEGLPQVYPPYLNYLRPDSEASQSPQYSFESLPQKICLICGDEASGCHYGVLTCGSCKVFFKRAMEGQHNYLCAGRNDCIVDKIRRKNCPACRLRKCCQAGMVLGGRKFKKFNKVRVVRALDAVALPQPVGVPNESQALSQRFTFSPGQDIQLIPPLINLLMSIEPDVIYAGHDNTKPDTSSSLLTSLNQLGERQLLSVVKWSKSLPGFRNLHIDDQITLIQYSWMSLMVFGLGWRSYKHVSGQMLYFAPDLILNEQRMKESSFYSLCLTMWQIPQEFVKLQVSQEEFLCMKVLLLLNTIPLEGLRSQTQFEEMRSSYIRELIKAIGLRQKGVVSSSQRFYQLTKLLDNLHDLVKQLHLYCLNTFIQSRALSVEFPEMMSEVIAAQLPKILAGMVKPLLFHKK
Sequence of Estrogen receptor (Homo sapiens) (P03372 whole entry, looked up): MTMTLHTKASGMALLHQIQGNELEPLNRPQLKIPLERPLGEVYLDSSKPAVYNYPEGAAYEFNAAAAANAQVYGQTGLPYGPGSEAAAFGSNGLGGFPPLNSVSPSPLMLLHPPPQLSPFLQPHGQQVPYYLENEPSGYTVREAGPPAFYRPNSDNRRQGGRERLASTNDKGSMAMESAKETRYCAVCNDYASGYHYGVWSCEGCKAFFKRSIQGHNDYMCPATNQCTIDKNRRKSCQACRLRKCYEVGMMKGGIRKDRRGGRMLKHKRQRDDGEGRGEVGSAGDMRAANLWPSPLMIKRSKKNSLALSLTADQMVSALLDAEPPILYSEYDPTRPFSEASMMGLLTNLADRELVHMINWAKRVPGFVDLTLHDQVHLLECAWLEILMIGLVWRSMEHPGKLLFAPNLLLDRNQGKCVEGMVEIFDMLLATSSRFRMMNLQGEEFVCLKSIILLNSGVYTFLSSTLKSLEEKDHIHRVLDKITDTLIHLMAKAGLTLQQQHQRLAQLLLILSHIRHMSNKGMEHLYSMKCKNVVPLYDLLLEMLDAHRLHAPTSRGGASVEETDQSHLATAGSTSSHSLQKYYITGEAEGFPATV
Sequence of Thyrotropin-releasing hormone receptor (Homo sapiens) (P34981 whole entry, looked up): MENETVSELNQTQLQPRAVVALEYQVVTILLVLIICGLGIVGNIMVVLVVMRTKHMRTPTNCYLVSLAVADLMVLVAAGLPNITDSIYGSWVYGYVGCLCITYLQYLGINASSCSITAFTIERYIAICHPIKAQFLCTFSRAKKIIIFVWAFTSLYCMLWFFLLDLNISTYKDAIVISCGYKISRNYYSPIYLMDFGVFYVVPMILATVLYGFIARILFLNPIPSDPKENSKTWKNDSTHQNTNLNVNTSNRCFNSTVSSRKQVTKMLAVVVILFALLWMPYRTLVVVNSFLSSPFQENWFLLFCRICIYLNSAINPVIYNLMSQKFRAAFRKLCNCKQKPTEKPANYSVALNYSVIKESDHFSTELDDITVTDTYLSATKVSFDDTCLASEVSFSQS
Sequence of Estrogen receptor beta (Homo sapiens) (Q92731 whole entry, looked up): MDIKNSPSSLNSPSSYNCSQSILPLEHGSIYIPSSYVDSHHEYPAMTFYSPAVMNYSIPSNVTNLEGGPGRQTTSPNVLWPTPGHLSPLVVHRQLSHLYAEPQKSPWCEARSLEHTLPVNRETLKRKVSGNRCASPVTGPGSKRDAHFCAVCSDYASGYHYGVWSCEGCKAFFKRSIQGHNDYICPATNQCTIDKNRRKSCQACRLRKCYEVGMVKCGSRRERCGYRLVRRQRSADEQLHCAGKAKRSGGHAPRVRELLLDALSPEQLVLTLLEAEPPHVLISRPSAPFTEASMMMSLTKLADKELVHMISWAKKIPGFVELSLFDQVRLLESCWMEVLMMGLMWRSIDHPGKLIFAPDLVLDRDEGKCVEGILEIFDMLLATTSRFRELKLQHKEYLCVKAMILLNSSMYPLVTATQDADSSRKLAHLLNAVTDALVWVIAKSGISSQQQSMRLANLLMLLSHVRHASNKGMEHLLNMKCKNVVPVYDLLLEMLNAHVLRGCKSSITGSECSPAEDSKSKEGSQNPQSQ
Sequence of Thyrotropin receptor (Homo sapiens) (P16473 whole entry, looked up): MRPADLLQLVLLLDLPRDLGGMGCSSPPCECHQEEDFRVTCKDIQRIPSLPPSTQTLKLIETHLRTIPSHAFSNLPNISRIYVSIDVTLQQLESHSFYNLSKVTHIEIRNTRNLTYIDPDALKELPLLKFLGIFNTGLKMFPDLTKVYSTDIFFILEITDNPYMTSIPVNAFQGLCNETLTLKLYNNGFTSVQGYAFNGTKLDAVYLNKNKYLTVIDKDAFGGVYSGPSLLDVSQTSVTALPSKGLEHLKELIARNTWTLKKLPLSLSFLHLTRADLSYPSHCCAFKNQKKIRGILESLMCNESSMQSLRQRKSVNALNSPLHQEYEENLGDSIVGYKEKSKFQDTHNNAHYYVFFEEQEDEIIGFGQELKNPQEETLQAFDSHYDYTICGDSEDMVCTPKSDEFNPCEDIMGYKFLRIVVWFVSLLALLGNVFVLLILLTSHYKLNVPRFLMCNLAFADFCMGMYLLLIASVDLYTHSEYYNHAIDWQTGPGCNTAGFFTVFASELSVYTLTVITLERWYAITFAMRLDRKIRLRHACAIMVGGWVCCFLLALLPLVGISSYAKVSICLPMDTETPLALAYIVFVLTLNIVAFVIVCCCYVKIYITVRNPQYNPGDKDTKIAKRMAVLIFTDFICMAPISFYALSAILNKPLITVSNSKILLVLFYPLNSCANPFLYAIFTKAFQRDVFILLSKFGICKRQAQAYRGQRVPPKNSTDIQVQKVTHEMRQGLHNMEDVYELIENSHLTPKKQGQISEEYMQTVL
Sequence of Androgen receptor (Homo sapiens) (P10275 whole entry, looked up): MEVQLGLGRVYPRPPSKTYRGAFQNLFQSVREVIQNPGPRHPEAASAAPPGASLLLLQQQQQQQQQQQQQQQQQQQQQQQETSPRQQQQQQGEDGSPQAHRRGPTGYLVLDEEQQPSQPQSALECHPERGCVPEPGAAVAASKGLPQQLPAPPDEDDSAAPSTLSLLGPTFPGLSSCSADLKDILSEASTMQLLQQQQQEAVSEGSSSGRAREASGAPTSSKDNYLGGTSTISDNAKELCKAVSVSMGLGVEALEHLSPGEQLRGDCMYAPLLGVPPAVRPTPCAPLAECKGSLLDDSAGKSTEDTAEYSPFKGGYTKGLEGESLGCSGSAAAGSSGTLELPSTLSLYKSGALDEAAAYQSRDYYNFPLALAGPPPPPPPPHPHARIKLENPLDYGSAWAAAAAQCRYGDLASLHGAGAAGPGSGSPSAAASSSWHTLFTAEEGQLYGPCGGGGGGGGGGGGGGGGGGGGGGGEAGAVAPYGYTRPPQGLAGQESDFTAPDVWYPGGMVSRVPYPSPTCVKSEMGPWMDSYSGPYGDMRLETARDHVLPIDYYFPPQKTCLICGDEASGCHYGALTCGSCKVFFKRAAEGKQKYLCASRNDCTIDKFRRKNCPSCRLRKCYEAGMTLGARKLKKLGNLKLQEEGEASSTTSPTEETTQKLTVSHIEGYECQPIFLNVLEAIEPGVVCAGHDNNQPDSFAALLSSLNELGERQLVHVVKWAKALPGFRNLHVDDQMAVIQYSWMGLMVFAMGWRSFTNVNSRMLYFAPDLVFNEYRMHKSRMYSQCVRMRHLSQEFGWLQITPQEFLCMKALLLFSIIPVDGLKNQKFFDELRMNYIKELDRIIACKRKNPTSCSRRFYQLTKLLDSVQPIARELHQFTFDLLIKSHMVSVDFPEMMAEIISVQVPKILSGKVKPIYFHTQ

Consider `O=C(c1ccc(O)cc1)c1ccc(O)cc1O`, for which the outcome in [1], in test [7], in [8], in test [14] and in [15] was inactive. In addition, the Potency is 55 µM (active) in test [2]; 13.8 µM (active) and 12.2 µM (active) in test [3]; 15.5 µM (active) and 13.7 µM (active) in test [6]; 19.5 µM (active) in test [11]. The Potency entry in test [4], in [5], in test [9], in test [10], in [12] and in test [13] was “inactive” throughout.
Regarding `CCCCC(CC)COC(=O)/C=C\C(=O)OCC(CC)CCCC` (centres undefined), the outcome in test [1], in test [7], in [8], in [14] and in [15] was inactive. Moreover, the Potency entry in [2], in [3], in [16], in [4], in test [17] and in [5] was “inactive” in each case. In addition, the Potency entry in test [9], in test [10], in [11], in test [18], in [19] and in [13] was “inactive” in each case.
Regarding `CC1COc2ccccc2N1C(=O)C(Cl)Cl` (centres undefined), the outcome in test [1], in test [7], in [8], in test [14] and in test [15] was inactive. The Potency in test [2] is 15.3 µM (active); in test [11] it was 30.6 µM (active) and 24.3 µM (active). For the same compound, the Potency entry in [3], in test [4], in [5], in test [6], in test [9] and in test [10] was “inactive” each time. In addition, the Potency entry in test [12] and in test [13] was “inactive” each time.
Take `CC(C)NCC(O)COc1cccc2ccccc12` (centres undefined): the compound was called inactive in test [1], in [14] and in [15]. Besides, the Potency in test [2] is 24.3 µM (active); in test [4] it was 55 µM (active) and 54.5 µM (active); in test [5], 27.6 µM (active); in test [18], 30.9 µM (active) and 27.3 µM (active). Also, the Potency entry in [3], in test [16], in test [9], in [10], in [11] and in [13] was “inactive” each time.
In the case of `CC(C)(C)C(=O)C1C(=O)c2ccccc2C1=O`, the outcome in test [1], in test [7], in test [8] and in test [14] was inactive. Moreover, the Potency in test [2] was 68.6 µM (active); in test [9], 60.5 µM (active) and 61.1 µM (active). For the same compound, the Potency result in test [3], in test [4], in test [5], in [6], in [10] and in test [11] was “inactive” throughout. The Potency result in test [18], in test [19], in test [12] and in test [13] was “inactive” each time.
Regarding `O=C1O[C@H](CO)[C@@H](O)[C@H](O)[C@H]1O`, the compound was called inactive in [1], in [7], in test [8], in test [14] and in test [15]. For the same compound, the Potency entry in test [2], in test [3], in test [4], in [5], in [6] and in test [9] was “inactive” in each case. For the same compound, the Potency entry in test [10], in [11], in test [18], in [19], in test [12] and in test [13] was “inactive” throughout.
In the case of `NC(=O)/N=N/C(N)=O`, the compound was called inactive in test [1], in test [14] and in test [15]. Further, the Potency result in [2], in [3], in [16], in [4], in test [5] and in test [6] was “inactive” throughout. Moreover, the Potency entry in test [9], in [10], in test [11], in [18], in [19] and in [12] was “inactive” each time. For the same compound, in test [13], the Potency entry is “inactive”.
